In PubChem BioAssay (NCI):
The panel holds about 83,000 compounds, 20% with a hit somewhere; the sample as a whole holds those more often.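 Step 1: grow cells in 96-well plates. Step 2: add test compound at a single concentration. Step 3: incubate 48 h. Step 4: record percent growth.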 Values without a mark were called inactive. Activity calls are given as the source filed them.

Each compound was assayed on NCI-H23 lung (assay: NCI-60 one-dose screen, 48 h (100 = growth as untreated, 0 = no growth, -100 = all killed)). Conditions: 10 µM unless noted.
Experimental: Growth inhibition of the NCI-H23 human Non-Small Cell Lung tumor cell line is measured as a screen for anti-cancer activity. Cells are grown in 96 well plates and exposed to the test compound for 48 hours. Compounds are tested at a single concentration, which is 10^-5 M for most compounds. The reported endpoint is percent growth (GI% or GIPRCNT), where numbers from 0 - 100% represent growth inhibition, and numbers from -100% - 0 represent cell death. For example, a value of 40 represents 60% growth inhibition. A value of 0 means no net growth occurred over the course of the experiment. A value of -40 indicates 40% of cells at the beginning of the experiment died by the end of the experiment. A value of -100 means all cells are dead at the end of the experiment.
NCI-60 Human Tumor Cell Lines Screen was performed using the standard one-dose NCI protocol, which is described in more detail at https://dtp.cancer.gov/discovery_development/nci-60/default.htm.
Compounds with GIPRCNT values below 10 were considered active. Activity score was based on GIPRCNT using the following formula: […]
Score is 0 for GIPRCNT values of 100 or above, 50 for GIPRCNT values of 0, and 100 for GIPRCNT values of -100.
`C[C@H](C(=O)N(CCc1ccc(Cl)c(Cl)c1)Cc1cncs1)[C@@H]1CC[C@H](C[C@H](C)n2cc(CN3CCC(c4ccc(Cl)cc4)CC3)nn2)O1` showed a growth of 98.2%.
`Cn1cc(-c2csc(-c3cn(CCCN4CCOCC4)c4ccccc34)n2)c2cccnc21` showed a growth of 88.3%.
In the case of `NC(N)=NS(=O)(=O)c1ccc(NC2=C(I)C(=O)c3ncccc3C2=O)cc1`, the growth is reported as 89.9%.
Work on `C=C1CC[C@@H]2C(C)(C)[C@@H](O)CC[C@@]2(C)[C@@H]1COc1ccc2ccc(=O)oc2c1` yielded a growth of 75.3%.
Work on `CCN(CC)CCCOc1ccc2ncnc(Nc3ccc(Oc4cccc(C(F)(F)F)c4)c(Cl)c3)c2c1` yielded a growth of 15.4%.
Work on `Cn1c2c(c3ccc(Cl)c(Cl)c31)C(C#N)C(C)(C)NC2=O` (stereo not given) yielded a growth of 97.6%.
In the case of `O=C1C(Nc2ccccn2)=C(I)C(=O)c2ncccc21`, the growth is reported as -35.1% (active).
For `CC1(C)[C@@H](O[C@@H]2OC[C@@H](O[C@@H]3O[C@H](CO)[C@@H](O)[C@H](O)[C@H]3O[C@@H]3OC[C@@H](O)[C@H](O)[C@H]3O)[C@H](O)[C@H]2O[C@@H]2O[C@H](CO)[C@@H](O)[C@H](O)[C@H]2O)CC[C@]2(C)[C@H]3CC[C@]45OC[C@@]6(CC[C@](C)(C=O)C[C@H]64)[C@H](O)C[C@@]5(C)[C@]3(C)CC[C@@H]12`, the growth was -55.1% (active).
Compound `CC1(C)CC[C@]2(C(=O)N[C@H](CO)Cc3ccccc3)CC[C@]3(C)C(=CC[C@@H]4[C@@]5(C)CCCNC(C)(C)[C@@H]5CC[C@]43C)[C@@H]2C1` has a growth of 104%.
With `CC1(C)CC[C@]23CC[C@]4(C)[C@H](CC[C@@H]5[C@@]6(C)C/C(=C/c7ccncc7)C(=O)C(C)(C)[C@@H]6CC[C@]54C)[C@H]2[C@H]1OC3` the growth was 91.8%.
With `CC/C=C\CCC/C=C1/C(=O)C=C[C@@H]1C/C=C\CCCC(=O)OC` the growth was 34.9%.
Work on `COC(=O)c1ccc(NC(=O)Nc2ccc(C(=O)OC)cc2)cc1` yielded a growth of 113%.
Work on `COc1ccc(/C=C/C(c2cc(OC)c(OC)c(OC)c2)n2ccnc2)cc1O` (stereo not given) yielded a growth of 55.7%.
In the case of `CCOC(=O)c1c(C)c2c(n1Cc1ccccc1)CSCC2=O`, the growth is reported as 4.82% [100 µM] (active).
In the case of `COc1ccc(/C=C/C(=O)c2cc3c(N)c(C(=O)Nc4cccc(Cl)c4C)sc3nc2C)cc1`, the growth is reported as 19.8%.
`CNC(=O)c1cc(Oc2cccc3nc(NC(=O)Nc4cc(C(F)(F)F)ccc4Cl)ccc23)ccn1` showed a growth of 80%.
Work on `C=CCn1c(SCC(=O)Nc2ccc(/C(C)=N/O)cc2)nnc1-c1cc(-c2ccc(S(N)(=O)=O)cc2)nc2ccccc12` yielded a growth of 97.3%.
With `CC(=O)O[C@H]1C[C@@H]2C(C)(C)C(=O)CC[C@@]2(C)c2ccc(C(C)C)cc21` the growth was 102%.
Compound `Cc1nnc(-c2ccc3c(c2)nc(/C=C/c2ccccc2)n3C2CCCCC2)o1` has a growth of 88.3%.
For `CCCCCCCCCCCCCCCCCCOc1ccccc1CC(=O)NCC[N+]1(C)CCCCC1`, the growth was 62.5%.
For `CCOC(=O)c1c(C)nc2ccccc2c1/C=C/c1cccs1`, the growth was 57.6%.
`O=C1Nc2c(C(=O)O)cccc2/C1=N/c1n[nH]c(=S)s1` was tested, and the growth was 87.8%.
`Fc1ccc(Cn2cc(CSc3nc4ccccc4o3)nn2)cc1` showed a growth of 106%.
Work on `CCN1CCN(C(=O)[C@]23CC[C@@H](C)[C@H](C)[C@@H]2C2=CC[C@@H]4[C@@]5(C)C/C(=C/c6cccnc6)C(=O)C(C)(C)[C@@H]5CC[C@@]4(C)[C@]2(C)CC3)CC1` yielded a growth of 34.2%.
With `Cn1ccc(=O)nc1` the growth was 88.7%.
`COc1ccc2c(c1)CCc1[nH]nc(-c3cc(OC)c(OC)c(OC)c3)c1-2` was tested, and the growth was 12.7%.
Work on `C=C(C)[C@@H]1CC[C@]2(C(=O)N3CCN(C)CC3)CC[C@]3(C)[C@H](CC[C@@H]4[C@@]5(C)CC[C@H](OC(=O)c6ccccc6C(=O)O)C(C)(C)[C@@H]5CC[C@]43C)[C@@H]12` yielded a growth of 99.9%.
For `CCn1c(-c2cc3c([nH]c4ccccc43)c(-c3cccc(O)c3)n2)n[nH]c1=S`, the growth was 68.4%.
`CNCc1cccc2c1OCCOCCOCCNS(=O)(=O)c1ccc(cc1)-c1cnc(N)c(n1)C(=O)N2` gave a growth of 36.7%.
In the case of `C=C1C(=O)O[C@H]2[C@H]1CC/C(CNC(=O)c1c[nH]c3ccc(F)cc13)=C\CC[C@@]1(C)O[C@@H]21`, the growth is reported as 14.2%.
`CC1=C(C(=O)Nc2nc(-c3ccc(Cl)cc3)cs2)[C@H](c2ccc(O)cc2)NC(=O)N1` gave a growth of 101%.
Work on `[2H]C([2H])([2H])Oc1ccc(F)cc1/C=C/C(=O)/C=C(/C=C/c1cc(F)ccc1OC([2H])([2H])[2H])OB(F)F` yielded a growth of 76.6%.
Work on `Cc1c2cccnc2c(C)c2c1c1cc(CO)ccc1n2C` yielded a growth of 30.6%.
With `NC1=Nc2cc(OCCCCN3Cc4ccccc4C3)c(OCC3CC3)cc2C12CCCC2` the growth was 66.9%.
Work on `O=C(NNC(=O)c1ccc(NC(=O)c2ccccn2)cc1)Nc1ccc2ccccc2c1` yielded a growth of 96.5%.
For `CCOC(=O)c1cc(C(=O)c2cc(OC)c(OC)c(OC)c2)n2ccccc12`, the growth was 38.9%.
In the case of `O=C1/C(=C\c2ccccn2)c2ccccc2N1c1c(Cl)cccc1Cl`, the growth is reported as 13%.
`CC1CCN(C(=O)CCCl)c2ccccc21` (stereo not given) was tested, and the growth was 90.6%.
`COc1ccc(C(=O)/C=C/c2ccc(N3CCCCC3)cc2)cc1OC` showed a growth of 92.5%.
With `O=C(C1CCCCC1)[C@@H]1[C@]2(C(=O)NC3CCCCC32)[C@@H]2CCCN2[C@@]12C(=O)NC1CCC(Cl)CC12` (stereo not given in full) the growth was -81.4% [100 µM] (active).
